Screening data (PubChem)
KCNQ2 enhance: KCNQ2 (rat) channel potentiation | O88943 | CHO-K1 KCNQ2, FluxOR thallium flux fluorescence; active compounds read high | B-score at 10 µM | actives 0.54% (n = 310,000);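 active means fluorescence ratio B-score at least 3 SD of library B-scores, with initial fluorescence B-score within 3 of them, cut at about 5.3 in these data; same plate scores as AID 2156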;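 further: B-score of peak minus minimum over baseline fluorescence ratio after K+ and Tl+ stimulus; positive B-score means potentiation of KCNQ2 with more thallium influx and brighter signal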
KCNQ2 inh: KCNQ2 (rat) channel inhibition | O88943 | CHO-K1 KCNQ2, FluxOR thallium flux, 20 min; active compounds read low | B-score at 10 µM | actives 1.1% (n = 310,000) | AID 2156;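 active means fluorescence ratio B-score at most minus 3 library SDs, with starting brightness B-score within 2 library SDs, cut at about -5.5 in these data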
Kir21 conf inh: confirmation of mouse Kir2.1 potassium channel inhibitors; shares compounds with KCNQ2 enhance; Kir2.1-expressing cells, FluxOR thallium flux fluorescence; active compounds read low; Tl flux remaining, % of negative control (active compounds read low), % at 10 µM; actives 41% (n = 2,300);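 active means Primary-screen hit whose thallium flux fell at least 3 control SD below untreated wells in both duplicates, with normal baseline fluorescence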;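 further: 0% = blank wells without stimulus and 100% = stimulated no-compound controls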
Target sequence (P35561 whole entry, looked up): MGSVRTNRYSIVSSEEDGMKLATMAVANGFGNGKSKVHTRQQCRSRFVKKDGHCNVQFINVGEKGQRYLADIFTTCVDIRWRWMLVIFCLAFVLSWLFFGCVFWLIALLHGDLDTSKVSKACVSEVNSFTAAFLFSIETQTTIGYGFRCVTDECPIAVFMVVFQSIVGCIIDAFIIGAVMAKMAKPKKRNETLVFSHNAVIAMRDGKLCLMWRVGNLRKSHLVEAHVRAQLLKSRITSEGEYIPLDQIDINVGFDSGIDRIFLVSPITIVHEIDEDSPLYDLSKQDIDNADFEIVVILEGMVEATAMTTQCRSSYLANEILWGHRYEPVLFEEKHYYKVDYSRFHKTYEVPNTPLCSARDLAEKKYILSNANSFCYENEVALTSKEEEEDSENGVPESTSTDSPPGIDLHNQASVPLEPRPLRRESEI
HEK293 ctr: counter-screen for Kir2.1 inhibitors: effect in parental HEK293 cells; shares compounds with KCNQ2 enhance; FluxOR signal as % of negative control (100 = no effect), % at 10 µM; actives 19% (n = 2,300); FluxOR thallium flux fluorescence; 0% = unstimulated blank wells;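 active means dye signal at least 3 control SD above or below untreated wells in both duplicates, raw fluorescence within 3, either direction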;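 further: percent is based on the flux ratio of peak minus minimum fluorescence over baseline F0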
CHO-K1 ctr: parental CHO-K1 activity in KCNQ2 potentiator counter-screen | parental CHO-K1 cells, FluxOR thallium flux fluorescence; zero = vehicle mean+3SD, 100% = vehicle-minus-blank window | activity increase over 3SD of controls, % at 10 µM | AID 2282 | actives 43% (n = 1,200) | shares compounds with KCNQ2 enhance;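 active means signal rise of at least 3 SD above the untreated control mean, in both duplicate wells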;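 further: counter screen of KCNQ2 potentiator hits so any rise reflects channel-independent effects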
KCNQ1 pot spec: human KCNQ1 counter-target activity of KCNQ2 potentiators | AID 2283 | activation over 3SD threshold, % at 10 µM | CHO KCNQ1 stable, FluxOR thallium flux fluorescence; beyond 3SD, as % of vehicle-control signal | actives 28% (n = 1,200) | shares compounds with KCNQ2 enhance;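 active means fluorescence ratio rise of at least 3 SD of vehicle wells above their mean, in both replicate wells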;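 further: 0% = vehicle mean plus 3 SD and 100% = vehicle minus unstimulated blank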
KCNQ2 pot confirm: rat KCNQ2 channel potentiator confirmation. shares compounds with KCNQ2 enhance. CHO-KCNQ2 cells, FluxOR thallium flux fluorescence. potentiation, less the hit threshold, % at 10 µM. actives 68% (n = 1,200). AID 2287;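 active means fluorescence ratio rising 3 SD or more over the vehicle control mean in both replicates, plus primary screen hit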;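 further: peak minus minimum thallium fluorescence divided by baseline after K/Tl stimulus; 0% = vehicle mean plus 3 SD and 100% = vehicle minus unstimulated blank difference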
Kir21 spec: mouse Kir2.1 off-target activity of KCNQ2 potentiators | actives 2% (n = 1,200) | shares compounds with KCNQ2 enhance | AID 2345 | HEK293 Kir2.1, FluxOR thallium flux fluorescence | activity over 3SD threshold, % at 10 µM;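 active means fluorescence ratio rise of at least 3 SD above the vehicle-control mean, seen in both replicates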;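 further: 0% = vehicle mean plus 3 SD and 100% = vehicle minus no-stimulus blank window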
KCNQ2 W236L MoA: rat KCNQ2 W236L mutant potentiation by KCNQ2 potentiators | shares compounds with KCNQ2 enhance | CHO KCNQ2-W236L, automated patch clamp current | current increase over 3SD of negative controls (%), active compounds read high, % at 25 µM | actives 10% (n = 940) | AID 2558;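 active means current increase at least 3 SD of the untreated controls above them in both duplicate recordings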
* hit, by the source's call; i = inactive; nt = no result given. Most compounds without a hit are left out; they make up all but 1.6% or so of the library.

SMILES	KCNQ2 enhance	KCNQ2 inh	Kir21 conf inh	HEK293 ctr	others
COc1ccc(-c2nc(-c3ccccn3)ncc2S(C)(=O)=O)cc1	1.5	i	nt	nt
C[C@]12CCC(O)CC1=CCC1C2CC[C@]2(C)/C(=N\NC(N)=S)CCC12 (some centres undefined)	nt	i	nt	nt
Cc1cc(=O)[nH]c(SCC(=O)N2CCN(C(c3ccccc3)c3ccccc3)CC2)n1	10*	i	i	i	CHO-K1 ctr=-2;KCNQ1 pot spec=9.2*;KCNQ2 pot confirm=5.0*;Kir21 spec=-26;KCNQ2 W236L MoA=i
CC(C)(C)C(=O)Nc1cccc(OC(F)(F)C(F)Cl)c1 (centres undefined)	5.8*	i	i	i	CHO-K1 ctr=-15;KCNQ1 pot spec=11*;KCNQ2 pot confirm=30*;Kir21 spec=-40;KCNQ2 W236L MoA=i
COc1ccccc1/C=C/C=N/NC(=O)c1cccs1	nt	i	nt	nt
CC(C)(C)NC(=O)CSc1nnc(C2CC2)n1-c1ccccc1	nt	i	nt	nt
Cc1cc(C)c2nc(N3CCCC(C(=O)NCCCN4CCOCC4)C3)sc2c1 (centres undefined)	nt	i	nt	nt
O=C(NC1CC(=O)N(c2ccc(Cl)cc2)C1)C1CC1 (centres undefined)	0.07	i	nt	nt
CCSc1n[nH]c2nc3c(c(=O)n12)C1(CCCC1)Cc1ccccc1-3	nt	i	nt	nt
Cc1cc(OCc2cc(C(=O)N3CCC(Oc4cccnc4)CC3)no2)cc(C)c1Cl	nt	i	nt	nt
CC(NC(=O)Cc1ccc([N+](=O)[O-])cc1)c1ccc2c(c1)OCO2 (centres undefined)	nt	i	nt	nt
O=C(Nc1cccc(F)c1)N(Cc1ccc(Cl)cc1)CC(O)C(F)(F)F (centres undefined)	6.7*	i	i	i	CHO-K1 ctr=-1;KCNQ1 pot spec=40*;KCNQ2 pot confirm=14*;Kir21 spec=-27;KCNQ2 W236L MoA=i
C=CCN1C(=O)c2ccc(C(=O)N3CCN(S(=O)(=O)c4cccc(F)c4)CC3)cc2C1=O	1.7	i	nt	nt
Cc1[nH]n(-c2ccccc2)c(=O)c1N=Nc1nccs1	15*	i	i	550%*	CHO-K1 ctr=-6;KCNQ1 pot spec=16*;KCNQ2 pot confirm=91*;Kir21 spec=18*;KCNQ2 W236L MoA=i
OC(CNCc1ccc(F)cc1)(c1ccccc1)c1ccc(F)cc1 (centres undefined)	nt	i	i	i
Cc1ccc(C(=O)CSC2=C(C#N)C(c3ccco3)C3=C(CCCC3=O)N2)cc1 (centres undefined)	6.6*	i	i	i	CHO-K1 ctr=0.0*;KCNQ1 pot spec=5.9*;KCNQ2 pot confirm=-7;Kir21 spec=-30
Cc1ccc(C23CC4CC(CC(CN)(C4)C2)C3)cc1	nt	i	39%*	i
C/C(=N\NC(=O)c1cc2ccccc2cc1O)c1ccc(C)o1	6.7*	i	i	412%*	CHO-K1 ctr=-9;KCNQ1 pot spec=1.0*;KCNQ2 pot confirm=67*;Kir21 spec=-30;KCNQ2 W236L MoA=i
COCC(=O)Nc1ccc(C)c(Cl)c1	2.1	i	nt	nt
CCOc1ccc(C(C)NC(=S)NCc2ccc(F)cc2)cc1 (centres undefined)	2.9	i	nt	nt
CN(C)c1ccc(-c2sc(Nc3ccccc3)n[n+]2-c2ccc(F)cc2)cc1	nt	i	nt	nt
CN1CCC(NCCC(c2ccc(F)cc2)c2ccc(Cl)cc2)CC1 (centres undefined)	nt	i	56%*	i
COC(=O)c1sc(SC)c(-c2ccon2)c1C	nt	i	nt	nt
O=C(CSc1ccc(F)cc1)NC12CC3CC(CC(C3)C1)C2	nt	i	nt	nt
CCOc1cc(CNC(C)(C)CO)cc(Br)c1OCc1ccc(Cl)cc1Cl	-7.7	-7.7*	22%*	i
SMILES	KCNQ2 enhance	KCNQ2 inh	Kir21 conf inh	HEK293 ctr	others
CC(=O)c1ccccc1NC(=O)CCCNC(=O)c1ccc(Cl)cc1	nt	i	nt	nt
CC1CC(C)CN(C(=O)CCNC(=O)c2ccccc2Cl)C1 (centres undefined)	0.36	i	nt	nt
CCCOc1ccccc1C(=O)N1CCNC(=O)C1CC(=O)OC(C)C (centres undefined)	nt	i	nt	nt
CCOC(=O)c1c(-c2ccccc2)oc2ccc(O)c(CN3CCCC3)c12	nt	i	26%*	i
COc1cccc(NC(=S)N2c3ccccc3CC2C)c1 (centres undefined)	1.6	i	nt	nt
CC(Oc1ncnc2ccccc12)C(=O)Nc1cccc(S(=O)(=O)N2CCOCC2)c1 (centres undefined)	1.3	i	nt	nt
CC(C)(C)c1cc(Cl)ccc1OCCOCCN1CCCC1	nt	i	39%*	i
CC(C)CN(C(=O)COC(=O)CNC(=O)c1sc2ccccc2c1Cl)C1CCS(=O)(=O)C1 (centres undefined)	0.6	i	i	75%*
Fc1cccc(/C=N/Nc2ccc3ccccc3n2)c1	12*	i	i	i	CHO-K1 ctr=-14;KCNQ1 pot spec=-21;KCNQ2 pot confirm=-20;Kir21 spec=-30
C=CCNC(=O)c1onc(CS(=O)(=O)c2cc(C)cc(C)c2)c1C(=O)NCC=C	0.41	i	nt	nt
Cc1cc(O)cc(C)c1NS(=O)(=O)c1ccc2ccccc2c1	2.7	i	56%*	i
CCN(CC)c1ccc(/C=C/c2ccc3ccc(OC)cc3[n+]2CC)cc1	-7.6	-7.6*	i	i
OC(CNCCc1ccc(Cl)cc1)COc1cc(Cl)ccc1Cl (centres undefined)	nt	i	24%*	122%*
Cc1ccc(C)c(CSCc2nc3ccccc3[nH]2)c1	nt	i	74%*	i
Cc1cccnc1NC(=O)CSc1ncnc2sc(C)c(C)c12	nt	i	nt	nt
O=C(Nc1ccc(F)cc1)C1CC2CCC1C2 (centres undefined)	1.4	i	nt	nt
CN1C(=O)c2ccc(Oc3ccccc3)cc2C1=O	1.5	i	nt	nt
O=C(/C=C/c1cccc([N+](=O)[O-])c1)OCC1CCCO1 (centres undefined)	nt	i	nt	nt
Cc1ccc(NC(=O)NCCCc2ccccc2)cc1	6.3*	i	i	i	CHO-K1 ctr=5.9*;KCNQ1 pot spec=71*;KCNQ2 pot confirm=-3;Kir21 spec=-36;KCNQ2 W236L MoA=i
COc1ccc(/C=C/C(=O)Nc2c(C(=O)O)[nH]c3ccccc23)cc1OC	1.8	i	nt	nt
COc1ccc(S(=O)(=O)NCc2csc(-c3cccnc3)n2)cc1	0.52	i	nt	nt
Cc1c(Br)cc(C(=O)OC2CCN(C)CC2)c(C)c1C	0.45	i	25%*	i
COCCNC(=O)CSc1n[nH]c(=O)n1CCc1ccccc1	0.26	i	nt	nt
NC(=O)c1ccc(CSc2nc3ccccc3s2)cc1	0.88	i	nt	nt
Cc1cccc(NC(=S)N2CCC(NC(=O)C3CCCCC3)CC2)c1	2.3	i	nt	nt
O=C(NC(=S)NCc1ccc(-c2nc3ccccc3s2)cc1)c1ccco1	0.1	i	nt	nt
CC(=O)Oc1c(C)cc(Cl)cc1C(=O)Nc1ccc([N+](=O)[O-])cc1Cl	0.72	i	nt	nt
